According to PubChem BioAssay AID1053193 (Broad Institute, 2014):
Calls of active or inactive are those of the source.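 How the source made its calls: active means cell killing, with a fitted half-maximal concentration at or below twice the top valid dose tested; inconclusive means flat curve losing 30 to 70% signal, or unreliable fit; inactive means effect in the rising direction, plus the rest.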

experiment: viability loss in A549 lung cells – cell-based, CellTiter-Glo luminescence, 72 h, dry powder, cytotoxicity control, dose response (AID 1053193); settings: CellTiter-Glo ATP luminescence; series mostly up to 50 µM

| Structure (SMILES) | outcome |
| --- | --- |
| COc1cc(CC2C(=O)Nc3ccccc32)cc(C)c1O (stereo not given) | inactive |
| O=C(O)C1CCN(c2nc(-c3ccccc3)c3cc(Br)ccc3n2)CC1 | inactive |
| Cc1cc2ccccc2n1CCNC(=O)COc1ccc2ccccc2c1 | inactive |
| COc1ccc(Nc2ccccc2N)cc1 | inactive |
| CCc1ccc(-n2c(=S)sc3c(=O)n(-c4ccccc4C)c(SCC(=O)O)nc32)cc1 | inactive |
| Cc1cccc(NC(=O)NCc2ccc3c(c2)cc(C)n3C)c1 | inactive |
| Cc1cc(C)c(S(=O)(=O)NCCn2c(C)cc3ccccc32)c(C)c1 | inactive |
| Cc1cc2cc(CNC(=O)Nc3cccc(Cl)c3)ccc2n1C | inactive |
| CCc1cccc2c1NC1(CCCC1)CC2C (stereo not given) | inactive |
| CNc1ccccc1C(C)(C)c1cc(-c2cccc(OC)c2)no1 | inactive |
| Cc1cc2cc(CNC(=O)Nc3ccc(Cl)c(Cl)c3)ccc2n1C | inactive |
| OCc1ccc(-c2nn(Cc3ccccc3)c3ccccc23)o1 | inactive |
| O=C(c1c(F)cccc1F)N(Cc1ccccc1)Cc1ccccc1 | inactive |
| Cc1ccc(S(=O)(=O)NCc2ccc3c(c2)cc(C)n3C)cc1 | inactive |
| Cc1ccc(CSc2nc3[nH]ncc3c(=O)[nH]2)cc1 | inactive |
